Bioassay records as filed in PubChem.
An excerpt weighted towards active compounds, which were near 11% of everything screened.
G9a inh – G9a (human) methyltransferase inhibition. AID 504332. G9a H3K9 monomethylation, AlphaScreen, 2 h. 350,000 compounds, 8.8% hits. Potency, µM (top dose mostly 102 µM), usual class: inhibitors; further: nearly all actives have a fitted effect of over 75% in size
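Signal arises when biotinylated H3K9 peptide, once monomethylated, bridges streptavidin donor and antibody-captured acceptor beads. Enzyme at 20 nM was preincubated 15 min with test compounds; peptide 500 nM and SAM 20 uM then reacted for 2 h.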
HP1b binding inh – inhibitors of HP1-beta chromodomain binding to methylated histone tails. P83916. AlphaScreen HP1-beta / biotin-H3K9me3 peptide binding. Potency, µM (series often up to 114 µM), most hits filed as inhibitors. 390,000 compounds, 0.56% hits; further: nearly all actives have a fitted effect of over 70% in size
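AlphaScreen: HP1-beta (50 nM) preformed 30 min with biotin-H3(1-18)K9me3 peptide (50 nM) in PBS pH 7.4, 0.01% Tween-20. Compound added for 30 min at RT, then streptavidin donor/nickel chelate acceptor beads (10 ug/mL) for 30 min.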
BAZ2B inh – inhibitors of human BAZ2B bromodomain. Q9UIF8. AlphaScreen BAZ2B-H3K14Ac peptide displacement. Potency, µM (doses to about 114 µM), actives largely listed as inhibitors. 360,000 compounds, 4.4% hits; further: nearly all actives have a fitted effect of over 60% in size
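AlphaScreen luminescence quantifies BAZ2B engagement of H3K14Ac peptide; the protein and biotinylated peptide are both at 50 nM final, buffer PBS pH 7.4 with 0.01% Tween-20, all steps at room temperature.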
L3MBTL1 block – L3MBTL1 (human) inhibition; AlphaScreen L3MBTL1–H3K9me1 peptide binding; Potency, µM (titrated, usually from 57.1 µM), usual class: inhibitors; 230,000 compounds, 0.66% hits; AID 485360; further: nearly all actives have a fitted effect of over 60% in size
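L3MBTL1 50 nM + b-AHA-H3(1-15)K9me1 75 nM, 30 min RT; compound added, 30 min RT; streptavidin donor/Ni-chelate acceptor beads 10 ug/mL each final, 30 min RT dark; AlphaScreen read.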
JMJD2A Tudor – inhibitors of human JMJD2A Tudor domain; AlphaScreen JMJD2A-Tudor / H3K4me3 peptide binding; Potency, µM (titrated, usually from 114 µM), actives largely listed as inhibitors; 390,000 compounds, 4.4% hits; O75164; AID 504339; further: nearly all actives have a fitted effect of over 50% in size
Target sequence (O75164 whole entry, looked up, the tested form may be a part): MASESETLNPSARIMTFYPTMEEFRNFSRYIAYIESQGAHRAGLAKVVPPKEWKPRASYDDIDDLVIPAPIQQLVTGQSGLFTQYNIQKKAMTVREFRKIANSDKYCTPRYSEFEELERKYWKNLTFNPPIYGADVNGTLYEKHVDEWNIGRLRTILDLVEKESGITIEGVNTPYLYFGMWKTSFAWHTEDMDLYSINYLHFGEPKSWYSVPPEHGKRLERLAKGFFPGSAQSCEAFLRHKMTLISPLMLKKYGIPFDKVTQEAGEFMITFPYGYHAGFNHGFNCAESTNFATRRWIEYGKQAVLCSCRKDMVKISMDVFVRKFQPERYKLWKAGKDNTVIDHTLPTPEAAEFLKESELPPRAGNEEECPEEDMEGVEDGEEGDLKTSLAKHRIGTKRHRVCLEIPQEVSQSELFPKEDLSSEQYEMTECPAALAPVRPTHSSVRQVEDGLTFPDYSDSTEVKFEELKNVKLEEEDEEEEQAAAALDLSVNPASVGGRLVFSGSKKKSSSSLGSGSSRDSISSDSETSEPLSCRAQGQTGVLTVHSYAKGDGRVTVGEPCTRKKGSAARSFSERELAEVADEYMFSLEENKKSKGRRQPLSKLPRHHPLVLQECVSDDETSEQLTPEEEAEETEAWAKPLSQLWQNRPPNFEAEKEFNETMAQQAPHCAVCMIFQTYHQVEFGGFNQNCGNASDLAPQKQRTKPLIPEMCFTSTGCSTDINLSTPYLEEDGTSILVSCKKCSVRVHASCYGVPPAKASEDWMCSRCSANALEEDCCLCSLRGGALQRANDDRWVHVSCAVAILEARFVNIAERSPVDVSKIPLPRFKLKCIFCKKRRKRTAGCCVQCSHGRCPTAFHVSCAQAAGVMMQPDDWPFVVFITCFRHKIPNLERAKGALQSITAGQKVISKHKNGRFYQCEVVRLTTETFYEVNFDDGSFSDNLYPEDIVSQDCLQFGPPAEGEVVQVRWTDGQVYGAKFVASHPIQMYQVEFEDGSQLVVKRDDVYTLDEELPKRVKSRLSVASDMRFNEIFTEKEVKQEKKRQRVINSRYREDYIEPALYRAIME
A number is an active result; – = inactive; ? = inconclusive; · = no result shown; ! = not confirmed by another sample; [ ] = remark or other dose. The call rests on the fitted dose curve; in most records, active means well fitted inhibition curve with a large enough effect; inconclusive means small, poorly fitted or top-dose-only effect; inactive means no such curve, though single readings can be large or run the other way.

SMILES | G9a inh | HP1b binding inh | BAZ2B inh | L3MBTL1 block | JMJD2A Tudor
COc1ccc(N/N=C/c2c(O)n(-c3ccc(C)c(C)c3)c(=O)[nH]c2=O)cc1 | 1µM | – | – | – | 35.5µM
Cc1cccc(Cc2cnc(NC(=O)c3ccc4c(c3)CC(c3ccccc3)OC4=O)s2)c1 (stereo unspecified) | – | – | – | · | –
Cc1ccc(CN(C)CCc2ccccn2)cc1 | 12.6µM | ? | ? | · | 3.16µM
CCN(CC)CCCN=Cc1c(O)n(CCc2ccc(OC)c(OC)c2)c(=O)[nH]c1=O | – | – | – | – | –
C=CCn1c(O)c(C(CC)=NCCCO)c(=O)[nH]c1=O | – | – | – | – | –
O=C1OC(c2ccc(O)c(S(=O)(=O)O)c2)(c2ccc(O)c(S(=O)(=O)O)c2)c2c(Br)c(Br)c(Br)c(Br)c21 | – | · | · | · | ·
Cc1cc(-c2nc3ncccc3o2)ccc1NC(=O)c1ccccc1Br | – | – | – | · | –
COc1cc(C(=S)N2CCOCC2)cc(OC)c1OC(=O)Cc1ccccc1 | 44.7µM | – | – | · | –
O=c1c2ccccc2nc(CNc2ccccc2)n1-c1ccccc1 | 31.6µM | – | – | – | –
Cc1ccccc1N1CCN(S(=O)(=O)c2nnc(NC(=O)c3ccc(Cl)cc3)s2)CC1 | ? | – | ? | · | ?
CC(C)(C)n1cccc1/C=C1\C(=O)NC(=O)N(c2ccccc2)C1=O | ? | – | – | – | –
CCCCC/C=C\C/C=C\C/C=C\C/C=C\CCCC(=O)Nc1ccc(O)cc1C | – | · | · | · | ·
OCC1CCCN2CCCCC12 (stereo unspecified) | – | · | · | · | ·
O=[N+]([O-])c1ccc(Nc2ccccc2)cc1 | – | – | – | – | –
CC(=O)N1CCN(CC(=O)Nc2ccc(C#N)c(Cl)c2)CC1 | – | – | – | · | –
c1cncc(C2Nc3cccc4cccc(c34)N2)c1 | 11.2µM! | ? | ? | · | ?
Cc1ccccc1-n1c(/C=C/c2c(C)[nH]c3ccccc23)nc2ccccc2c1=O | – | – | – | · | –
CC(C)=CCN1CC[C@@]2(C)c3cc(O)ccc3C[C@@H]1C2C (stereo partly specified) | · | – | · | – | –
COc1cccc(CN2CCNCC2)c1 | 79µM | – | – | – | –
Cc1ccc2c(c1)[C@@H]1CN(C)CC[C@H]1N2 | –[12.7 µM] | · | · | · | ·
COC(=O)C1=C(C(=O)OC)SC2(S1)C(C(=O)OC)=C(C(=O)OC)Sc1c2ssc1=O | · | 16µM | · | · | 40µM
CCCN1C[C@H](C)N([C@H](c2ccc(C(=O)N(CC)CC)cc2)c2cccc(OC)c2)C[C@H]1C | – | · | · | · | ·
CCn1ccnc1CN1CCCC(C(=O)c2cc(F)ccc2OC)C1 (stereo unspecified) | 7.08µM | – | – | – | –
COc1ccc(C2=NCC(=O)N(CC(=O)NCc3ccco3)c3sc4c(c32)CCCC4)cc1OC | 16µM | – | – | – | –
CC(C)C[C@H]1C(=O)N2CCC[C@H]2[C@]2(O)O[C@](NC(=O)[C@@H]3C=C4c5cccc6[nH]cc(c56)C[C@H]4N(C)C3)(C(C)C)C(=O)N12 | 6.31µM | – | – | – | 50.1µM
SMILES | G9a inh | HP1b binding inh | BAZ2B inh | L3MBTL1 block | JMJD2A Tudor
COc1cccc(CNC(=O)CSc2ccc(-c3ccco3)nn2)c1 | 28µM | – | ? | · | –
CCOP(=O)(/C(C#N)=C(\C)O)c1ccccc1 (stereo unspecified) | ? | – | – | – | ?
O=[N+]([O-])c1ccc(O)c([N+](=O)[O-])c1 | –[2.33 µM] | – | · | · | ?
Cc1cccc(-n2c(CC3C(=O)Nc4ccc(C)cc43)nc3ccccc3c2=O)c1 (stereo unspecified) | ? | – | – | · | –
Cc1ccc(OCCOc2cccc(C=C3C(=O)NC(=O)NC3=O)c2)c(C)c1 | 28.2µM | – | ? | – | 35.5µM
Nc1nc(O)c(-c2ccccc2)o1 | –[12.7 µM] | · | · | · | ·
CC1O[C@@H](OC2CC[C@@]3(C=O)C4CC[C@]5(C)C(C6=CC(=O)OC6)CC[C@@]5(O)C4CC[C@]3(O)C2)C(O)C(O)C1O (stereo partly specified) | –[2.33 µM] | · | · | · | ·
O=C(Nc1ccc(Cl)c(C(F)(F)F)c1)NC1CC2CCCC(C1)N2Cc1ccccc1 (stereo unspecified) | – | – | – | · | –
COc1cc(/C=C2\C(=O)NC(=O)N(c3ccccc3)C2=O)cc(OC)c1O | ? | – | ? | · | –
c1cc(CN2CCCC3(CCNCC3)C2)ccn1 | –[12.7 µM] | · | · | · | ·
CCOCCSc1nc2c(c(-c3cccs3)c1C#N)CC/C2=C/c1cccs1 | 28.2µM | – | – | – | –
C[N+]1=C2CCCCCN2C(O)(c2ccccc2)C1 (stereo unspecified) | 31.6µM | – | – | – | 44.7µM
O=C(O)CN1C(=O)CN=C(c2ccccn2)c2cc(Cl)ccc21 | – | – | 50.1µM | – | 25.1µM
CCC(=NCCN1CCOCC1)c1c(O)n(C2CCCCC2)c(=O)[nH]c1=O | 35.5µM | – | – | – | –
O=C1NC(=O)N(c2ccccc2)C(=O)/C1=C/c1ccc2c(c1)Cc1ccccc1-2 | 6.31µM | · | · | · | ·
O=C(c1cccnc1)c1cc2ccccc2[nH]1 | – | – | – | – | –
COc1cc(C=C2C(=O)NC(=O)NC2=O)cc(OC)c1OC | –[2.33 µM] | – | – | – | –
CCCCCP(=O)(O)c1ccccc1 | – | – | · | – | –
O=C(COc1ccc(Br)cc1)Nc1ccc(Cl)cc1C(=O)c1ccccc1 | – | – | – | · | –
C=CCn1c(O)c(/C=N/NC(=O)c2ccncc2)c(=O)[nH]c1=O | – | – | 79µM | · | –
CN1C[C@H](C(=O)N[C@]2(C)O[C@@]3(O)[C@@H]4CCCN4C(=O)[C@H](Cc4ccccc4)N3C2=O)C=C2c3cccc4[nH]cc(c34)C[C@H]21 | 12.6µM | · | · | · | ·
CCOC(=O)c1ccc(NC(=O)c2c(O)[nH]c(=O)[nH]c2=O)cc1 | ? | – | ? | 7.08µM | –
O=C1NC(=O)C(=Cc2cccc(OCCOc3ccccc3)c2)C(=O)N1 | 35.5µM | – | – | · | ?
CCOc1ccc(NCc2cccn2-c2nnc(N3CCC(C(=O)NCC(C)c4ccccc4)CC3)s2)cc1 (stereo unspecified) | ? | – | – | · | ?
CCOc1ccccc1CN(CCc1ccc2c(c1)OCO2)Cc1ccc(CC)cc1 | ? | ? | 39.8µM | · | 5.01µM
SMILES | G9a inh | HP1b binding inh | BAZ2B inh | L3MBTL1 block | JMJD2A Tudor
Cn1c(=O)n(C)c2cc(N3CCCC3)c(NC(=O)Nc3ccccc3)cc21 | – | – | 50.1µM | · | –
Clc1ccc(COC(Cn2ccnc2)c2ccc(Cl)cc2Cl)cc1 (stereo unspecified) | –[2.33 µM] | – | 25µM | – | ?
COc1cccc(CNCCc2c[nH]c3ccccc23)c1OC | ? | – | – | · | –
CCCCC/C=C\C/C=C\C/C=C\C/C=C\CCCC(=O)NCc1ccoc1 | 14.1µM | · | · | · | ·
O=P(O)(O)c1ccccc1OCCOCCOCCOCCOc1ccccc1P(=O)(O)O | 10µM | – | – | · | –
Cc1sc2c(c1C)C(c1cccs1)=NCC(=O)N2CC(=O)NCc1cccs1 | – | – | – | – | –
Cc1ccc(N2C(=O)NC(=O)/C(=C\C=C\c3ccco3)C2=O)cc1C | 10µM | ? | 45µM | ? | ?
O=C(CN1C(=O)CN=C(c2ccccc2)c2ccccc21)NCc1ccco1 | ? | – | ? | 20µM | –
COc1cc(Br)c(CNCCc2ccc3c(c2)OCO3)cc1OC | 8.9µM | ? | ? | – | 25µM
Cc1c(Cl)cccc1N1C(=O)NC(=O)/C(=C\c2cc(C)n(-c3cccc(C(=O)O)c3C)c2C)C1=O | · | – | ? | – | –
